Gli-Sufu block: antagonists of Gli-Sufu signaling. Sufu-KO-LIGHT fibroblasts, Gli luciferase reporter luminescence. inhibition, % at 5 µM. actives 0.74% (n = 340,000). AID 588413;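 active = inhibition above about 55%, limit read from the data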;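 note: 0% = DMSO-treated cells and 100% = wells with medium but no cells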
SRC2 inh: inhibits human steroid receptor coactivator 2; HEK293 GAL4-SRC2 luciferase reporter, luminescence; inhibition, % at 9 µM; actives 0.17% (n = 370,000); Q15596; AID 651957;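 active = inhibition above the mean inhibition of all tested compounds plus 3 SD, set per campaign, cut at about 52% in these data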;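 note: 0% = DMSO treated cells and 100% = cells given Gossypol at 36 µM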
NR5A2 inv ag: NR5A2 inverse agonism in reporter assay | O00482 | HEK293T StAR-luciferase reporter, LRH-1 transfected, 24 h | inhibition, % at 3.6 µM | actives 0.13% (n = 360,000);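 active = inhibition above the mean inhibition of all tested compounds plus 3 SD, cut at about 73% in these data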;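 note: 0% = DMSO wells and 100% = reporter-only cells lacking LRH-1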
COUP-TFII inh: inhibitors of human COUP-TFII (NR2F2) | P24468 | HEK293T NGFI-A luciferase reporter, luminescence | inhibition, % at 8.6 µM | actives 0.7% (n = 370,000) | AID 686940;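 active = inhibition above a per-plate cutoff, mean inhibition of test wells between control levels plus 3 SD, cut at about 38% in these data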;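 note: cells cotransfected with COUP-TFII expression vector driving the NGFI-A reporter; 0% = median of COUP-TF2 test wells and 100% = reporter-only cells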
Target sequence (P24468 whole entry, looked up): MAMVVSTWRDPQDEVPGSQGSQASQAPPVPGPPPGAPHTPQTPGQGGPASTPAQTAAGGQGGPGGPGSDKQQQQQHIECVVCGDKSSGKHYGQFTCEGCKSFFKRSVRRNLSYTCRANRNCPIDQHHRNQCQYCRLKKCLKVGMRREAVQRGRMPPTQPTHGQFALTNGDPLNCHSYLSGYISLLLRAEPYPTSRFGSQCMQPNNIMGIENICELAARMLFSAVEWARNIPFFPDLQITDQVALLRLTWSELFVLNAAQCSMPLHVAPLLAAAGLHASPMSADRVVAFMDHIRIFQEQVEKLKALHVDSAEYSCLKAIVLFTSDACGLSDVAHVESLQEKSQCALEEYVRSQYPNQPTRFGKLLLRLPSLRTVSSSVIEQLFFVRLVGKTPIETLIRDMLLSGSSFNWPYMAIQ
SRC3 inh: human NCOA3 inhibition. Q9Y6Q9. HEK293 GAL4-SRC3 luciferase reporter, luminescence. inhibition, % at 3.6 µM. actives 0.17% (n = 360,000). AID 588352;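 active = inhibition above a per-campaign cutoff, the mean of all compounds plus 3 SD, cut at about 60% in these data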;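 note: 0% = DMSO-treated cells and 100% = gossypol-treated cells at 36 µM; higher means less SRC3-driven luciferase light from the GAL4 reporter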
NCOA1 inh: inhibits human SRC1 coactivator; actives 0.12% (n = 360,000); inhibition, % at 3.6 µM; HEK293 GAL4-SRC1 luciferase reporter, luminescence; Q15788;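 active = inhibition above the campaign mean plus 3 SD, with each screening campaign given its own cutoff, cut at about 60% in these data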;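 note: 0% = DMSO treated cells and 100% = gossypol at 36 µM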
Gli-Sufu confirm: confirmation of Gli-SUFU pathway antagonists; actives 40% (n = 2,500); AID 602428; Sufu-KO-LIGHT cells, Gli luciferase reporter, luminescence; inhibition, % at 5 µM; shares compounds with Gli-Sufu block;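 active = mean inhibition at 5 µM reaching about 45%, limit read from the data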;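 note: plate controls were DMSO-treated cells for no effect and wells lacking cells for full effect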
SufuKO cytotox: cytotoxicity counter-screen for Gli-SUFU antagonists | actives 32% (n = 2,500) | cytotoxicity, % at 5 µM | AID 651994 | shares compounds with Gli-Sufu block | Sufu-KO-LIGHT cells cytotoxicity, ATP luminescence;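 active = mean cytotoxicity at 5 µM above about 25%, limit read from the data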;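 note: cells exposed to compound overnight for roughly 16 to 18 hours; plate controls were DMSO wells with cells for no effect and medium without cells for full effect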
Wnt3a cs: inhibits Wnt3a reporter, counter-screen for Gli-SUFU antagonists | shares compounds with Gli-Sufu block | Wnt-LIGHT cells, Wnt3a-driven luciferase reporter, luminescence | inhibition, % at 6.25 µM | actives 20% (n = 2,500);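 active = mean inhibition above about 25%, limit read from the data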
The depositor's hits bear a star; x = no result shown. The list is not random: actives were taken first. Their share in the collection is about 1.3%.

SMILES	Gli-Sufu block	SRC2 inh	NR5A2 inv ag	COUP-TFII inh	SRC3 inh	NCOA1 inh	Gli-Sufu confirm	SufuKO cytotox	Wnt3a cs
O=C(Nc1ccc(S(=O)(=O)N2CCOCC2)cc1)c1ccc(CN2CCc3ccccc3C2)cc1	-10.9	x	x	x	x	x	x	x	x
CCCCNc1c(-c2ccc(OC)c(Sc3ccc(OC)cc3)c2)nc2ccccn12	53.7	x	16.6	x	8.4	-6.4	57.2*	25.9*	3.5
CCn1c(COc2ccc3c(c2)OCO3)nnc1SCC(=O)c1ccccc1	67.2*	-22.4	7.0	3.4	-18.6	0.3	10.2	7.0	-31.5
Nn1c(SCC(=O)Nc2nccs2)nnc1-c1cc(-c2ccccc2)n[nH]1	x	-41.8	x	-10.1	x	x	x	x	x
CN(C(=O)c1ccc(NC(=O)Cc2cccc(NC(=O)C3CCCN(C(=O)C4CCC4)C3)c2)cc1)C1CCCC1 (stereo unspecified)	57.2*	-6.2	-7.9	8.5	-13.4	-7.4	17.5	-3.3	-9.2
COc1ccc2c(c1)nc(SCC(=O)C(C)(C)C)n2C	63.8*	-19.3	-20.3	-6.8	10.0	2.3	23.9	5.8	-5.5
COc1ccc(Br)cc1C(=O)NC(=S)Nc1ccc(CN2CCOCC2)cc1	50.5	-28.9	4.5	-11.6	22.5	8.7	20.0	11.7	-16.9
CCC(CO)Nc1cccc2c1S(=O)(=O)N(Cc1cn(Cc3ccc(C(F)(F)F)cc3)nn1)Cc1ccccc1O2 (stereo unspecified)	x	6.9	x	1.3	x	x	x	x	x
CC1Cn2c(Cc3ccccc3)nnc2S1 (stereo unspecified)	x	11.8	11.1	-2.1	-4.0	9.3	x	x	x
CCc1ccc(C(CNC(=O)c2ccc3c(=O)n(-c4ccccc4F)c(=S)[nH]c3c2)N(C)C)cc1 (stereo unspecified)	58.6*	0.0	-12.5	21.4	5.4	16.0	28.9	5.0	0.9
Cc1ccc(-c2csc(NC(=O)c3c(C)noc3C)n2)s1	54.8	x	-9.9	x	-23.9	-25.8	63.7*	34.2*	-13.6
O=[N+]([O-])c1cnc2ccccc2c1Sc1ccccc1	x	x	x	-4.3	x	x	x	x	x
CNC(=S)N/N=C(\C)c1ccc(N2CCOCC2)cc1	67.5*	-22.4	-29.4	-5.8	-10.3	-17.0	-18.1	6.5	-67.9
CCOC(=O)N1CCN(Cc2nc3c(c(=O)n(C)c(=O)n3C)n2CCCc2ccccc2)CC1	99.1*	5.5	-15.9	12.8	2.2	10.6	18.8	0.9	-34.1
CCC(=O)N(Cc1ccccc1)c1ccccc1C(=O)Nc1cc(OC)ccc1OC	x	-11.7	x	1.4	x	x	x	x	x
COc1ccccc1OCC(=O)Nc1ccc(C(N)=O)cc1	69.2*	9.4	-1.6	12.2	11.2	-4.0	26.9	3.6	4.4
CC(=O)NCCC(=O)Nc1nc(-c2cccs2)c(-c2cccs2)s1	50.4	-22.2	-4.2	1.1	5.4	-0.4	21.9	6.5	-2.5
O=C(N[C@H](Cc1ccccc1)C(=O)NCCN1CCOCC1)[C@H]1O[C@@H](n2ccc(=O)[nH]c2=O)[C@H](O)[C@@H]1O	x	18.3	x	-0.3	x	x	x	x	x
Cc1cc(C)c2nc(N(CCCN(C)C)C(=O)c3ccc4c(c3)OCCO4)sc2c1	70.8*	13.0	-0.6	-13.7	-2.8	-4.8	12.8	19.7	-60.7
Cc1ccc(/C=N/Nc2cn[nH]c(=O)n2)o1	-8.9	-58.7	-58.1	-45.5	-54.0	-75.8	x	x	x
O=C1OCC2=C1C(c1ccc(F)cc1)c1cc3c(cc1N2)OCO3 (stereo unspecified)	55.7*	15.0	17.0	-68.7	10.9	2.8	57.7*	62.3*	24.8
COC(=O)[C@]12C[C@H](CC(=O)NCC3CCCCC3)C(=O)N(CCc3ccc(OC)c(OC)c3)C1=C[C@H](COCc1ccccc1)O[C@@H]2C	x	11.3	x	-2.4	x	x	x	x	x
Cc1cccc[n+]1CC(=O)/C=C1\N(C)c2ccccc2C1(C)C	62.6*	8.0	40.4	32.6	44.8	38.6	61.4*	23.8	30.9*
COc1ccc(-c2nc3n(c(=O)c2C#N)CCS3)cc1	56.0*	28.3	1.2	-12.2	4.7	2.0	13.9	18.9	-20.6
Cn1c(=O)c2[nH]c(CCCCCc3nc4ccccc4[nH]3)nc2n(C)c1=O	9.9	3.9	6.7	-4.2	-15.7	-24.6	x	x	x
SMILES	Gli-Sufu block	SRC2 inh	NR5A2 inv ag	COUP-TFII inh	SRC3 inh	NCOA1 inh	Gli-Sufu confirm	SufuKO cytotox	Wnt3a cs
CCOC(=O)C1(CCOc2ccccc2)CCN(Cc2nccn2CC)CC1	-9.0	-15.7	0.6	2.6	13.1	14.6	x	x	x
Nn1c(SCc2cccc3ccccc23)nnc1-c1n[nH]c2c1CCC2	x	-19.7	x	-0.4	x	x	x	x	x
O=C(CCNS(=O)(=O)c1ccccc1)N1CCCCCCC1	-21.2	0.0	-12.8	-9.6	-9.1	-15.7	x	x	x
CC(=O)Nc1nc(-c2ccc3c(c2)CCN3S(C)(=O)=O)cs1	-47.7	-41.9	-49.0	-27.5	-61.4	-31.8	x	x	x
COc1ccc(C(=O)NCC(=O)N2CCCCC2)cc1OC	-5.1	-19.3	6.6	-4.9	19.0	1.1	x	x	x
Cc1ccc(-c2nnc(SCC(=O)NNC(=S)Nc3ccccc3)n2C2CCCCC2)cc1	x	-20.6	x	-5.0	x	x	x	x	x
COc1ccccc1CNC(=O)C(=O)NCCC1CCCCN1S(=O)(=O)c1ccc(C)cc1 (stereo unspecified)	53.9	-30.4	5.3	-3.7	-16.2	29.3	19.9	11.3	-35.3
CCCSc1nnc(NC(=O)c2nc(SC)ncc2Cl)s1	56.3*	6.1	-10.8	-2.4	-5.8	-5.3	19.7	19.4	-21.5
COc1cc(OC)cc(C(=O)N2CC(=O)Nc3ccccc32)c1	54.7	7.6	6.7	-16.5	0.3	-1.7	28.6	48.5*	-50.4
CCN1C/C(=C\c2cc(OC)c(OC)c(OC)c2)C2=NN(c3ccccc3)C(c3cc(OC)c(OC)c(OC)c3)C2C1 (stereo unspecified)	53.2	-1.4	3.2	-37.0	3.1	-9.2	29.8	16.9	-9.2
CC(=O)CC[C@@H]1CC[C@]2(CCCN(C(=O)c3ccccc3)C2)O1	x	-9.4	x	19.7	x	x	x	x	x
CC(=O)CSc1nc(N)c(C#N)c(-c2cccs2)c1C#N	-10.4	42.1	45.5	8.7	23.9	22.5	x	x	x
N#Cc1ccc(Sc2nc3ccccc3[nH]2)cc1C#N	92.0*	-33.3	-1.1	10.7	2.0	-35.9	24.3	-5.2	-1.2
CCOc1ccc2c(c1)s/c(=N\S(=O)(=O)c1ccc(OC)cc1)n2C(F)F	54.9	14.7	6.4	8.9	-2.8	7.1	11.0	-0.8	-4.6
CCN(CC(=O)NCc1cccs1)C(=O)/C=C/c1cccc(Br)c1	-2.3	9.8	0.6	-11.0	25.5	-6.9	x	x	x

Screens: PubChem, several laboratories
